Data on 29 molecules can be found in ChEMBL document CHEMBL4888484, “Replenishing the malaria drug discovery pipeline: Screening and hit evaluation of the MMV Hit Generation Library 1 (HGL1) against asexual blood stage Plasmodium falciparum ,using a nano luciferase reporter read-out” (2022).

Hit rate of the full screen: of about 4,800 compounds, about 420 (8.8%) showed an effect of 50% or more. The list comes from a sample in which strong results are over-represented; it also holds similar structures and randomly drawn compounds.

For the experiment, the system named is Plasmodium falciparum. Briefly: Confirmatory screen in NF54 nanoGlo assay, in single point, at 2uM, 72h. The experiment is classed as functional, Erythrocyte. The following applies: timepoint 72 hour.
As for `CC[C@](C)(NCCc1c[nH]c2ccccc12)c1nnnn1CCOC`, the % Inhibition (usually the relative decrease from the control value, in per cent) is -2%.

As to `CC#CCCC(=O)Nc1ccc(OC)cc1`, the “% Inhibition” value is on record as -5%.

Take `Cc1cc(C)c(NC(=O)c2nnn(CC(=O)NCc3ccc(F)cc3)c2C)c(C)c1`: the “% Inhibition” value came to -9%.

For the molecule `COc1ccc2ccccc2c1C(=O)Nc1ccc(N2CCN(C)CC2)c(Cl)c1`, the “% Inhibition” value is recorded as 5%.

As to `Cc1ccccc1S(=O)(=O)N1CCN(c2c(C)n(-c3ccccc3)c(=O)n(C)c2=O)CC1`, the “% Inhibition” value came to 1%.

Regarding `CCN1CCN(c2nc(O)c3c(n2)NC(=O)C[C@H]3c2cccc(F)c2)CC1`, the “% Inhibition” value is -11%.

For `Cc1nn(C)c(C)c1S(=O)(=O)N1CC[C@]2(CCN(c3cccnc3)C2)C1`, the “% Inhibition” value was 1%.

As to `Cc1ccc(C(=O)Nc2noc(-c3ccc(C)cc3)c2-c2ccccc2Cl)cc1`, the “% Inhibition” value is on record as -11%.

For the molecule `O=C(Nc1cc(N2CCCS2(=O)=O)ccc1O)c1cccc(Oc2cccc(C(F)(F)F)c2)c1`, the “% Inhibition” value worked out at 100%.

Regarding `Cn1ncc2c(NCCO)nc(N3CCCCCC3)nc21`, the “% Inhibition” value is listed as 5%.

For `COc1ccc(-c2cc(C(F)(F)F)nc(-n3nc(-c4cccc(OC)c4)c(Cl)c3-c3cccc(OC)c3)n2)cc1`, the “% Inhibition” value is 84%.

On to `Cc1cc(-c2ccccc2)nc2sc(-c3ccccc3)c([O-])[n+]12`, for which the “% Inhibition” value was -2%.

For `Cc1cc(C)n2cc(COC(=O)Cn3c(C)cc4ccccc43)nc2n1`, the “% Inhibition” value was -2%.

Consider `c1cc(-c2cn3c(COc4ccc5c(c4)OCO5)nnc3s2)ccn1`, for which the “% Inhibition” value was determined as 3%.

In the case of `NCc1ccc(O)c(Br)c1`, the “% Inhibition” value is given as 2%.

Turning to `COc1ccc(C2=CN(CC(=O)c3ccc(Cl)cc3)C3=CCCCCN23)cc1`, the “% Inhibition” value is 47%.

With `Oc1ccc(-c2ncc3n2CCCC3)cc1`, the “% Inhibition” value is 4%.

For `COc1c(Br)cc(Br)cc1C(N)=O`, the “% Inhibition” value is -5%.

On to `Cc1cc(NC(=O)C(=O)NC2CC(C)CC(C)(C)C2)n(-c2nc3c(c(=O)[nH]2)CCC3)n1` (stereo not given), for which the “% Inhibition” value came out at 90%.

With `CN(CCOc1ccc(Cl)cc1Cl)[C@H]1CCS(=O)(=O)C1`, the “% Inhibition” value worked out at -7%.

For the molecule `Cc1ccc(NC(=O)Nc2cccc(-c3ccc(N4CCN(C)CC4)nn3)c2)cc1C`, the “% Inhibition” value is 10%.

`Cc1cc(-n2nnc3ccccc32)nc(C)n1`: the “% Inhibition” value is recorded as 4%.

Regarding `COc1cc(CNCCN2CCOCC2)ccc1OCc1ccc(C)cc1`, the “% Inhibition” value is listed as -1%.

With `CCCCCc1c(C)nc2[nH]n(-c3ccccc3)c(=O)c2c1O`, the “% Inhibition” value is listed as -19%.

Regarding `COc1cc(CNCCN2CCOCC2)ccc1OCc1cccc(C)c1`, the “% Inhibition” value is on record as -2%.

Turning to `Cc1nn(-c2nc3ccccc3[nH]2)c2c1[C@@H](c1cccnc1)CC(=O)N2`, the “% Inhibition” value stood at 79%.

For the molecule `CCN(C)C1(CNC(=O)c2ccc(-c3cc(F)ccc3O)cc2)CCCC1`, the “% Inhibition” value was 26%.

Consider `CCN1C(=O)C(=O)N(CN2CCc3ccccc3C2)C1=O`, for which the “% Inhibition” value is -4%.

Consider `N#Cc1ccc(N[C@H]2CCCN(Cc3ccc(F)cc3F)C2=O)cn1`, for which the “% Inhibition” value is -10%.
